IMPase Li cell: membrane-permeable IMPase blocker, potentiated with lithium; CHO-M1 cells, IP1 TR-FRET (IP-One), carbachol + lithium; Potency, µM (top dose mostly 59.4 µM), inactives show at the top dose activity, negative = IMPase inhibition, most hits filed as inhibitors; 210,000 compounds, 0.35% hits;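 further: IP1 builds up when IMPase is blocked and the TR-FRET signal falls; plate controls were basal vehicle for no effect and high inhibitor control for full effect; nearly all actives have a fitted effect of over 50% in size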
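CHO cells stably expressing M1 receptor (2000/well, cultured 16–30 h) treated 30 min at 37C with compound plus low lithium. Cytosolic IP1 by TR-FRET (665/620 ratio and 620 channel) after 10 min lysis; AC50 by Hill fit.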
ERK EGF block: blocks ERK signaling stimulated by EGF. 130,000 compounds, 0.41% hits. AID 1454. Potency, µM (doses to about 11.5 µM), for inactives: at the highest dose activity change, negative = inhibition, actives largely listed as inhibitors. HEK293-V1b, EGF-stimulated phospho-ERK AlphaScreen;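 further: plate controls were stimulated vehicle wells for no effect and unstimulated vehicle basal for full effect; nearly all actives have a fitted effect of over 55% in size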
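HEK293 cells stably expressing V1b receptor, serum-reduced (1% FBS) overnight, got compound for 30 min at 37C, then 25 nM EGF for 5 min. Lysate phospho-ERK read by AlphaScreen SureFire; AC50 from Hill fits.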
HttQ103 aggreg: inhibitors of mutant huntingtin aggregate formation in PC12 cells. PC12 HttQ103-GFP aggregates, Acumen cytometry, 40 h. Potency, µM (titrated, usually from 46.1 µM), without a hit: top-dose activity change, negative = inhibition, hits mostly inhibitors. 220,000 compounds, 1.1% hits; further: on the % scale 0 is the no-effect control and ±100 the full control effect; nearly all actives have a fitted effect of over 60% in size
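Quantitative HTS on tebufenozide-induced (100 nM) PC12 cells stably expressing polyQ103 Huntingtin exon 1–GFP. Reduction of bright GFP aggregates, detected by laser scanning cytometry after lysis, identified actives across the titration.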
HTT cytoprotect: protects HTT-Q103 PC12 cells, measured by ATP. PC12 HTT-Q103 induced, cytoprotection, ATP luminescence, 40 h. Potency, µM (top dose mostly 56.4 µM), without a hit: cytoprotection (ATP increase), actives largely listed as activators. 230,000 compounds, 0.14% hits. AID 1471; further: % of control where 0% means no effect; nearly all actives have a fitted effect of over 45% in size
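PC12 cells stably carrying ecdysone-inducible Htt exon 1 (Q103)–GFP were induced with 100 nM tebufenozide (final) alongside library compounds in a dose series. Cytoprotection was scored as retained ATP by ATPlite luminescence.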
NPSR antag: blocks cAMP signaling of the human neuropeptide S receptor | Q6W5P4 | CHO-NPSR cells, cAMP TR-FRET, antagonist mode | 220,000 compounds, 1% hits | Potency, µM (highest dose often 38.3 µM), without a hit: top-dose activity change, negative = inhibition, hits mostly inhibitors; further: on the % scale 0 is the no-effect control and ±100 the full control effect; nearly all actives have a fitted effect of over 50% in size
Target sequence (Q6W5P4 whole entry, looked up): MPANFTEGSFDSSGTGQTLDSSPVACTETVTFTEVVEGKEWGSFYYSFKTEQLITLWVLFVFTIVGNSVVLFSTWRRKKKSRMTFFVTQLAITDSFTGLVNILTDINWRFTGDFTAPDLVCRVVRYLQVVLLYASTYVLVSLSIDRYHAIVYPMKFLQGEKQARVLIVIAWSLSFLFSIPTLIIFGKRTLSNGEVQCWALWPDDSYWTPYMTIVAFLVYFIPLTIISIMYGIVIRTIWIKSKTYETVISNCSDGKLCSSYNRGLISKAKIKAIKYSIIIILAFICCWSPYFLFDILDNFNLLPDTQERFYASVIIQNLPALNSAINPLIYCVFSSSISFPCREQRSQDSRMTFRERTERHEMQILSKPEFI
The depositor's hits bear a star; [ ] = remark or other dose. Rows were chosen to be rich in hits. Some 1.9% of all compounds tested hit in one or more screens of this group. The call rests on the fitted dose curve; in most records, active means well fitted curve in the direction sought with a large enough effect; inconclusive means small, poorly fitted or top-dose-only effect, or another doubt; inactive means no such curve, though single readings can be large; an effect the other way counts as inactive or inconclusive. Potency means the concentration at half of the fitted maximal effect.

Screening COc1ccc(C2Oc3cc(OC)cc(OC)c3CC2O)cc1 (centres undefined) returned IMPase Li cell 3% and ERK EGF block 16%.
FC(F)(F)c1cccc(N2CCN(C(=S)NC3CCCC3)CC2)c1 was read as IMPase Li cell 18%[38.3 µM], HttQ103 aggreg inconclusive, HTT cytoprotect -6%[10 µM] and NPSR antag -4%[46.1 µM].
For CCN(CC)CCC[C@H](C)Nc1c2ccc(Cl)cc2nc2ccc(OC)cc12 the results were IMPase Li cell 27%, ERK EGF block -4%[25.7 µM], HttQ103 aggreg inconclusive and HTT cytoprotect -76%[17.1 µM].
Screening CCOC(=O)CC(=O)CSc1ncnc2c1oc1ccccc12 returned IMPase Li cell 8.9µM*, HttQ103 aggreg -9%, HTT cytoprotect -12% and NPSR antag inconclusive.
COc1ccc(NS(=O)(=O)c2cccs2)cn1 was read as IMPase Li cell 3%, ERK EGF block -5%, HttQ103 aggreg 2% and NPSR antag 7%.
`COc1cccc(-c2nc(NC(C)(C)C)c3ccccc3n2)c1O` gave HttQ103 aggreg 35µM*, HTT cytoprotect -31% and NPSR antag inconclusive.
`O=[N+]([O-])c1ccc(CSc2ncnc3c2ncn3C2OC(CO)C(O)C2O)cc1` (centres undefined) gave IMPase Li cell 9% and HTT cytoprotect -45%.
For Cc1cc2ccc(OC(=O)c3ccc(N=C(N)N)cc3)cc2oc1=O the results were IMPase Li cell 8% and HTT cytoprotect 8%[10 µM].
`COc1ccc(C2c3c(ncn(CCCO)c3=N)Oc3ccc4ccccc4c32)cc1` (centres undefined) gave ERK EGF block 40µM*, HttQ103 aggreg -16%[9.22 µM], HTT cytoprotect -31%[10 µM] and NPSR antag inconclusive.
Screening COc1ccc(C(=O)OCC(=O)c2c(N)n(C)c(=O)n(C)c2=O)cc1OC returned IMPase Li cell inconclusive, ERK EGF block -2%, HttQ103 aggreg 0%, HTT cytoprotect -11% and NPSR antag -4%.
Screening CCc1nnc(NC(=O)c2ccc(S(=O)(=O)N3CCCc4ccccc43)cc2)o1 returned IMPase Li cell 24%[38.3 µM], HttQ103 aggreg 8.9µM*, HTT cytoprotect -69%[10 µM] and NPSR antag -6%[46.1 µM].
`CN1CCN(c2ccnc(-c3cccc(NS(C)(=O)=O)c3)n2)CC1` gave IMPase Li cell 14%, ERK EGF block 29% and HTT cytoprotect 12%.
For COc1c2c(cc3c1C(c1c(O)c4ccccc4oc1=O)N(C)CC3)OCO2 (centres undefined) the results were IMPase Li cell 5%, ERK EGF block -8% and HTT cytoprotect 4%.
Screening COC(=O)N1CCC2(CC1)CN(c1ccccn1)C2 returned IMPase Li cell 21%, ERK EGF block -19% and HTT cytoprotect -21%.
Screening COC(CNC(=O)c1ccc2c3c(onc13)-c1ccccc1C2=O)OC returned ERK EGF block 35µM*, HttQ103 aggreg -3%[9.22 µM], HTT cytoprotect -37%[10 µM] and NPSR antag inconclusive.
Screening COc1ccc(C(=O)Cn2nnc(-c3ccccc3NC(=O)C3CCCCC3)n2)cc1 returned IMPase Li cell 38%[38.3 µM], HttQ103 aggreg 13µM*, HTT cytoprotect -20% and NPSR antag -17%[46.1 µM].
`COc1ccc(-n2c(=O)c(C)nc3cnc(N(C)C)nc32)cc1` gave IMPase Li cell 0%, ERK EGF block -1% and HTT cytoprotect -32%.
O=C(c1ccco1)N1CCN(C(=O)c2cc(-c3ccccc3)nc3ccccc23)CC1 was read as IMPase Li cell 2%[38.3 µM], HttQ103 aggreg 3%, HTT cytoprotect -27% and NPSR antag 1%[46.1 µM].
For NS(=O)(=O)c1ccc(CNC(=O)c2cc(-c3ccccc3)nc3ccccc23)cc1 the results were ERK EGF block 3%[57.5 µM], HttQ103 aggreg -1%[9.22 µM], HTT cytoprotect 5%[10 µM] and NPSR antag -33%.
For CCNc1ncc2nc(-c3cccs3)c(=O)n(CCc3ccccc3)c2n1 the results were IMPase Li cell inconclusive and HTT cytoprotect 1.4µM*.
`Cc1cccc(Sc2c([N+](=O)[O-])ncn2C)c1` gave IMPase Li cell 7.9µM*, HttQ103 aggreg 10%, HTT cytoprotect 24% and NPSR antag -5%[46.1 µM].
Screening COc1ccc(-c2cc(C(F)F)n3ncc(C(=O)Nc4cc(C)on4)c3n2)cc1 returned IMPase Li cell 25%, ERK EGF block 28µM*, HttQ103 aggreg inconclusive, HTT cytoprotect inconclusive and NPSR antag 11%.
`COc1ccc(CNC(=O)CCCNS(=O)(=O)c2cccc3nonc23)cc1` gave IMPase Li cell 16%[38.3 µM], HttQ103 aggreg 3.2µM*, HTT cytoprotect 3.5µM* and NPSR antag -8%[46.1 µM].
COC(=O)c1c(-c2cccc3ccccc23)csc1NC(=O)Cc1ccc(OC)c(OC)c1 was read as IMPase Li cell 25%[38.3 µM], HttQ103 aggreg 13µM*, HTT cytoprotect 3%[10 µM] and NPSR antag -15%[46.1 µM].
`COCCOc1nc2c(c(=O)n(C)c(=O)n2C)n1Cc1cccc(OC)c1` gave IMPase Li cell 30%[38.3 µM], HttQ103 aggreg 8.9µM*, HTT cytoprotect 10% and NPSR antag -5%[46.1 µM].
Screening COC(=O)[C@@H]1C[C@H]1[C@@H](NC(=O)c1cnccn1)c1ccccc1 returned IMPase Li cell 3%, ERK EGF block 5% and HTT cytoprotect -7%.
For COc1ccc2cc1Oc1ccc(cc1)CC1c3c(cc(OC)c4c3Oc3cc5c(cc3O4)CCNC5C2)CCN1C (centres undefined) the results were ERK EGF block inconclusive, HttQ103 aggreg 4µM*, HTT cytoprotect -96%[10 µM] and NPSR antag inconclusive.
Screening C=C1c2ccccc2O[C@H](C(=O)OCC)C1OC (mixture of isomers) returned IMPase Li cell 6% and HTT cytoprotect -22%[96.6 µM].
Cc1ccc(C(=O)Nc2nc(=O)n(C(=O)c3ccccc3C)s2)cc1 was read as IMPase Li cell 38%[38.3 µM], HTT cytoprotect 18µM* and NPSR antag -21%[46.1 µM].
`COc1ccc(/C=N/Nc2cc(N3CCCC3)nc(N3CCCC3)n2)cc1` gave IMPase Li cell 25%, ERK EGF block 0%, HttQ103 aggreg inconclusive, HTT cytoprotect -63% and NPSR antag 13µM*.
Screening Nc1ncn(C2C[C@H](O)[C@@H](CO)O2)c(=O)n1 (some centres undefined) returned HttQ103 aggreg -4% and HTT cytoprotect -19%.
